mHTT CaM bind: disrupts binding of mutant huntingtin to calmodulin; P42858; AlphaScreen His-mHTT/GST-CaM binding, luminescence; inhibition, % at 15 µM; hit rate 3.6% among 190,000
Pf apPOL block: Pf-apPOL DNA polymerase inhibition | Recombinant Pf-apPOL, molecular beacon fluorescence, 1.5 h | inhibition, % at 10 µM | hit rate 0.25% among 210,000
Each line names hits and unclear results; the compound was inactive in the other large screens. This is one part of a sample in which hits are shown more often than they occur. Rule as the data show it: active = inhibition above about 50%; inactive = the rest.

O=C(O)c1coc2c1C(=NNc1ccccc1)CCC2	none (no result: mHTT CaM bind)
OCCNCCOc1ccc(Br)cc1	none
CCNC(=O)c1ccccc1-c1ccccc1C(=O)O	none
NNc1nnc2c(n1)[nH]c1ccc(Br)cc12	mHTT CaM bind 67
Cc1ccc(N2NC(=O)/C(=C\c3cccc(Br)c3)C2=O)cc1C	mHTT CaM bind 69
COc1c(C)c(C)c(OC)c(S(=O)(=O)NCc2ccco2)c1C	none (no result: Pf apPOL block)
CN(C)c1ccc(Nc2cccc3nccnc23)cc1	mHTT CaM bind 61.2
COc1cccc2cc(C(N)=O)c(=Nc3ccccc3C(N)=O)oc12	none
Cc1ccc(CNC(=O)Cn2ccc3c(C)nn(C)c3c2=O)cc1	none
CCn1cc2c3c(cccc31)CN(C(C)=O)CC2	none
C=CCn1cnc2c1c(=O)n(C1CCCC1)c(=O)n2-c1ccc(F)cc1F	none
COc1ccc(-c2coc3c2c(C)cc2oc(=O)c4c(c23)CCC4)cc1	Pf apPOL block 86
COc1cccc(C=C2Oc3c(ccc(O)c3CN3CC(C)CC(C)C3)C2=O)c1OC (stereo unspecified)	none
O=C1OC(c2ccc(Cl)cc2Cl)=N/C1=C\c1ccccc1[N+](=O)[O-]	none
CCOc1cc2c(c([N+](=O)[O-])c1)NC(c1ccc(Br)cc1)C1CC=CC21 (stereo unspecified)	none
O=C(CCc1ccccc1)NC1CCN(c2nnc3ccc(Cl)cn23)CC1	none
CSc1ccc(Cl)c(C(=O)Nc2c(C)n(C)n(-c3ccccc3)c2=O)c1	Pf apPOL block 62.8
CCNc1nccc(N2CCC(CC(=O)N3CCN(c4cccc(Cl)c4)CC3)CC2)n1	mHTT CaM bind 51
O=C(CN1CCOCC1)N1CCC(n2c(-c3ccc(F)cc3)nc3cccnc32)C1 (stereo unspecified)	none
N#C/C(=C\c1cn(Cc2ccccc2F)c2ccccc12)c1nn(CCO)c(N)c1C#N	none
Cc1ccc(N2CCN(C(=O)c3ccc(N4CCNC(c5ccccc5)C4)nc3)CC2)cc1 (stereo unspecified)	mHTT CaM bind 73
CCCCn1c(N2CCOCC2)nc(CC)cc1=O	none
Cn1c(/C(C#N)=C/c2cccc([N+](=O)[O-])c2O)nc2ccccc21	none
Cc1nc2c(C(=O)NC3CCCC3)cnn2c(C)c1Cc1ccc(Cl)cc1	none
CCOc1ccc(/C=C2/C(=O)ON=C2C)cc1Cl	mHTT CaM bind 67
CC(C)(C)NC(=O)c1ccccc1NC(=O)c1ccccc1Br	none
COc1ccccc1NC(=O)N1CCc2cn(C)c3cccc(c23)C1	mHTT CaM bind 50.6
O=C1Nc2ccc(Br)cc2/C1=C/c1ccc(F)cc1	none
CCCN1CCN(C(=O)c2ccc3[nH]c4c(c3c2)CN(C(C)=O)CC4)CC1	none
COc1cc(OC)cc(C2=Cc3ccccc3C(CC(=O)c3ccco3)N2c2ccc(-c3ccc(C(N)=O)cc3)cc2)c1 (stereo unspecified)	mHTT CaM bind 100
CCOC(=O)N1CCc2nc(NC(=O)c3nc4ccccc4s3)sc2C1	none
CCN1C(=O)C(C)(C)COc2ccc(NC(=O)C34CC5CC(CC(C5)C3)C4)cc21	none
CCOc1ccc(C(O)=C2C(=O)C(=O)N(Cc3cccnc3)C2c2ccccc2)cc1C (stereo unspecified)	none
O=C(NCCCc1ccccc1)c1ccc2c(c1)NC(=O)C1CCCN21 (stereo unspecified)	mHTT CaM bind 67
O=S(=O)(c1ccc(-c2csc(=Nc3ccccc3)n2CCO)cc1)N1CCCCC1	none
CCOc1cc(C2C(C#N)=C(N)Oc3n[nH]c(-c4ccccn4)c32)ccc1O (stereo unspecified)	mHTT CaM bind 52
Cc1c(Cl)cccc1NS(=O)(=O)c1ccc2[nH]cc(C(=O)NC3CCCCC3)c(=O)c2c1	none
COc1ccc(C(=O)Nc2c3c(nn2-c2cccc(C)c2)CSC3)cc1	none
CC(C)NC(=O)c1c[nH]c2ccc(S(=O)(=O)N(C)c3ccc(Cl)cc3)cc2c1=O	none
CCN(CC)c1ccc(CNc2ccc3c(c2)ncn3CC)cc1	mHTT CaM bind 94
O=C1S/C(=C\c2ccccc2F)C(=O)N1CNc1cccc([N+](=O)[O-])c1	none
O=S(=O)(Nc1nccs1)c1ccc2ccccc2c1	none (no result: Pf apPOL block)
O=C(C=Cc1ccc([N+](=O)[O-])cc1)c1cc2ccccc2oc1=O	none
COC(=O)c1cnc2nc(C)ccc2c1Nc1ccc(Br)cc1	mHTT CaM bind 58
CN(C)S(=O)(=O)c1ccc(C(=O)NCc2ccc3[nH]c4c(c3c2)CCCC4)cc1	none
N#CC1=C(N)Oc2cc(O)ccc2C1c1ccc(Br)cc1 (stereo unspecified)	none
COc1ccc(C(=O)NC2CCN(c3nnc4ccc(Cl)cn34)CC2)cn1	none
O=S(=O)(Nc1ccccc1F)c1cccc2nsnc12	none
NC1=NC(=O)/C(=C/c2ccc(-c3ccccc3[N+](=O)[O-])o2)S1	mHTT CaM bind 59
Cc1csc(-c2cn(CC(=O)Nc3ccccc3)cn2)n1	none
Cc1ccc(NC(=O)C(=O)NCC(C)O)cc1C (stereo unspecified)	none
O=C(Nc1nnc(C2CC(=O)N(c3ccccc3)C2)o1)c1cccc(Cl)c1 (stereo unspecified)	mHTT CaM bind 61
O=C1S/C(=C\c2ccccc2F)C(=O)N1CNc1ccccc1	none
Cn1c2ccccc2c2nnc(SCC(=O)Nc3ccc(F)cc3)nc21	none
O=C(Cc1ccccc1Cl)Nc1nnc(COc2ccccc2)o1	mHTT CaM bind 84
CC(=O)c1ccc(NC(=O)c2cc3ccccc3o2)cc1	none
Nc1nc(O)c(C2=c3cc(F)ccc3=NC2=O)s1	mHTT CaM bind 81
COc1cccc(-c2nc(-c3ccsc3)c(-c3ccccc3)[nH]2)c1OC	none
N#Cc1ccc(NC(=O)c2sc3ccccc3c2Cl)cc1	none (no result: mHTT CaM bind)
COc1ccc(-c2cc([C@H]3[C@@H]4C=CCC[C@@]4(C)C(=O)N3Cc3ccccc3)ccc2F)cc1OC	none
COc1ccc(N=Cc2ccc(Cl)cc2)cc1Cl	none
OCCOCCNc1ncnc2c1c(-c1ccccc1)cn2-c1cccc(C(F)(F)F)c1	none
Cc1c(CN2CCC(C(C)O)CC2)cnn1C (stereo unspecified)	none
Cc1noc(CNC(=O)C2CCN(C(=O)c3ccc4ncsc4c3)CC2)n1	none
COc1cc(OC)cc(C2=Cc3ccccc3C(CC(=O)c3ccco3)N2c2ccc(-c3cncnc3)cc2)c1 (stereo unspecified)	mHTT CaM bind 97
N#CC(C#N)=C1C(Cl)=C(N2CCCCC2)c2ccccc21	mHTT CaM bind 56
CCCCCCN1C[C@H](n2cc(C3CC3)nn2)[C@@H](O)C[C@@H]1c1ccc(OC)cc1	mHTT CaM bind 98
COc1cc(-c2nc(-c3ccccc3)c(-c3ccc(O)cc3)[nH]2)cc(OC)c1O	mHTT CaM bind 88
O=C(Nc1ccc2nn(-c3ccc(F)cc3)nc2c1)c1ccccc1F	none
Cc1cc(C)nc(NS(=O)(=O)c2ccc(NC(=O)CSc3nncn3C)cc2)n1	none
CCCN(CCC)C(=O)c1c[nH]c2ccc(S(=O)(=O)N(C)c3cc(C)ccc3C)cc2c1=O	none
COc1ccc(C=Nc2cccc(N=Cc3ccc(OC)c(OC)c3)c2)cc1OC	mHTT CaM bind 74.0
CS(=O)(=O)NCCSCc1ccc(Cl)c(Cl)c1	none
